The values that follow come from PubChem BioAssay (NCI).

Holding throughout (assay): NCI-60 one-dose screen, 48 h (100 = growth as untreated, 0 = no growth, -100 = all killed)
One test has as its system NCI-H23 lung. The following applies: 10 µM unless noted.
Another test deals with NCI-H226 lung. The note with it: 10 µM unless noted.
The subject of another test is NCI-H322M lung. The following applies: 10 µM unless noted.
The next test has as its system NCI-H460 lung. The note with it: 10 µM unless noted.
The subject of a further test is HOP-92 NSCLC. The note with it: 10 µM.
The next test relates to NCI-H522 lung. The following applies: 10 µM.
Another test concerns A549/ATCC NSCLC. The following applies: 10 µM unless noted.
A further test has as its system 786-0 renal. The note with it: 10 µM unless noted.
The test system of another test is DU-145 prostate. The following applies: 10 µM unless noted.
Another test deals with K-562 leukemia. The note with it: 10 µM unless noted.
For another test, the system named is MALME-3M melanoma. The note with it: 10 µM unless noted.
The subject of a further test is MDA-MB-231 breast. The note with it: 10 µM unless noted.
For another test, the system named is RXF 393 renal. The note with it: 10 µM unless noted.
The next test relates to SF-268 CNS. The following applies: 10 µM unless noted.
The subject of another test is SF-295 CNS. The note with it: 10 µM unless noted.
The next test concerns SF-539 CNS. The note with it: 10 µM unless noted.
The next test concerns UACC-257 melanoma. The following applies: 10 µM unless noted.
For a further test, the system named is M14 melanoma. The note with it: 10 µM unless noted.
The next test relates to COLO 205 colon. The following applies: 10 µM unless noted.

The panel holds about 83,000 compounds, 20% with a hit somewhere; the sample as a whole holds those more often.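 Single-dose data. Exposure time 48 hours. Values below 10 considered active.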 Unmarked numbers belong to inactive results. Active and inactive are the calls of the source.

In the case of `Cc1nnc(/N=C2\NC(=O)/C(=C/C=C/c3ccccc3)S2)s1`, the growth in the test on NCI-H23 lung is 55.2%; in the test on NCI-H226 lung, 78%; in the test with NCI-H322M lung, 72.8%; in the test on NCI-H460 lung, 24.5%; in the test with HOP-92 NSCLC it was 56.9%; in the test with NCI-H522 lung it was 1.52% (active). In addition, the growth in the test with A549/ATCC NSCLC is 39.8%; in the test with 786-0 renal, 66.9%; with DU-145 prostate it was 57.5%; with K-562 leukemia, 36%; in the test on MALME-3M melanoma, 54.1%; in the test with MDA-MB-231 breast it was 71.4%. Besides, the growth in the test with RXF 393 renal is 69.2%; in the test with SF-268 CNS, 51.9%; in the test with SF-295 CNS, 32.5%; in the test on SF-539 CNS, 64.9%; in the test with UACC-257 melanoma, 75.3%; with M14 melanoma it was 49.8%.
In the case of `COc1cc2cc3cc4cc(OC)c(OC)cc4c(C)[n+]3cc2cc1OC` (tested in a mixture with another compound), the growth in the test with NCI-H23 lung is 89%; in the test on NCI-H226 lung it was 80%; in the test with NCI-H322M lung it was 89.8%; in the test with NCI-H460 lung, 89.1%; in the test on HOP-92 NSCLC, 143%; in the test on NCI-H522 lung, 56.4%. The growth in the test on 786-0 renal is 66.5%; in the test on COLO 205 colon it was 111%; in the test on DU-145 prostate it was 79.3%; with K-562 leukemia, 58.1%; in the test on MALME-3M melanoma, 86.2%; with MDA-MB-231 breast it was 94.5%. Besides, the growth in the test on SF-268 CNS was 39.4%; in the test with SF-295 CNS it was 70.7%; with SF-539 CNS, 85%; with UACC-257 melanoma, 51.1%; with M14 melanoma it was 78.4%.
For the molecule `COc1ccc(C(O)(c2ccccc2)C(C(=O)O)c2ccccc2)cc1` (stereo not given), the growth with NCI-H23 lung was 102%; in the test on NCI-H226 lung, 106%; in the test with NCI-H322M lung, 105%; with NCI-H460 lung it was 116%; with HOP-92 NSCLC it was 63%; in the test on NCI-H522 lung, 98.5%. For the same molecule, the growth is 103% with 786-0 renal; 111% in the test with COLO 205 colon; 118% in the test with DU-145 prostate; 101% in the test on K-562 leukemia; 107% in the test with MALME-3M melanoma; 103% in the test on MDA-MB-231 breast. Further, the growth in the test on RXF 393 renal was 121%; in the test on SF-268 CNS it was 107%; in the test with SF-295 CNS, 118%; with SF-539 CNS, 92.7%; with UACC-257 melanoma, 127%; in the test on M14 melanoma, 103%.
With `CC(=O)OC1CC2C3CCC4C[C@@H](NC(=O)C=C(C)C)CC[C@]4(C)C3CC[C@]2(C)[C@H]1C(C)N(C)C` (stereo not given in full), the growth in the test with NCI-H23 lung was 40.6%; in the test with NCI-H226 lung it was 30.5%; in the test with NCI-H322M lung it was -2.28% (active); in the test on NCI-H460 lung, -39.9% (active); in the test on HOP-92 NSCLC it was -36.2% (active); in the test with NCI-H522 lung, 61.2%. The growth with A549/ATCC NSCLC was 11.6%; in the test on COLO 205 colon it was -84% (active); with DU-145 prostate, 31.6%; in the test with K-562 leukemia, -37.5% (active); with MALME-3M melanoma, -54% (active); in the test on MDA-MB-231 breast, -36.1% (active). The growth in the test on RXF 393 renal was -64.6% (active); in the test on SF-268 CNS it was -63% (active); in the test on SF-295 CNS it was -37.6% (active); in the test on SF-539 CNS it was -76.5% (active); in the test with UACC-257 melanoma it was -58.4% (active); in the test on M14 melanoma it was -59.9% (active).
As for `COC(=O)/C=C/c1cc(O)c2oc(-c3ccc(O)c(O)c3)c(C(=O)OC)c2c1`, the growth with NCI-H23 lung was 30.4%; with NCI-H226 lung it was 18.2%; in the test with NCI-H322M lung it was 48.7%; in the test on NCI-H460 lung, 29.1%; in the test with HOP-92 NSCLC it was 56.1%; in the test on NCI-H522 lung, -0.902% (active). Moreover, the growth in the test with A549/ATCC NSCLC is 57.2%; in the test with 786-0 renal, 44.2%; in the test on DU-145 prostate it was 17.5%; with MALME-3M melanoma, 57.4%; in the test on MDA-MB-231 breast, 31.1%; in the test on SF-268 CNS, 25.2%. Besides, the growth is -11.3% (active) in the test with SF-295 CNS, 2.83% (active) in the test on SF-539 CNS, 60.4% in the test with UACC-257 melanoma and 21% with M14 melanoma.
As to `CCCCCSc1ccc2nc(NC(=O)OCC)sc2c1`, the growth in the test with NCI-H23 lung is 18.5%; in the test on NCI-H226 lung, 21.7%; in the test on NCI-H322M lung it was 41.3%; in the test with NCI-H460 lung, 10.5%; with HOP-92 NSCLC it was 31.7%; in the test with NCI-H522 lung, 20.8%. The growth was 34.6% in the test with A549/ATCC NSCLC; 33.6% with 786-0 renal; 22.8% in the test on DU-145 prostate; 15.9% with K-562 leukemia; 42.2% with MALME-3M melanoma; 26.4% with MDA-MB-231 breast. Moreover, the growth with RXF 393 renal is 7.13% (active); in the test with SF-268 CNS it was 50.8%; with SF-295 CNS it was 6.93% (active); with SF-539 CNS it was -12.1% (active); with UACC-257 melanoma it was 67.4%; in the test with M14 melanoma, 11.9%.
Regarding `CC1(C)Oc2cc3oc(=O)ccc3cc2C[C@@H]1OCCOS(=O)(=O)c1ccc(C#N)cc1`, the growth in the test on NCI-H23 lung was 91.8%; with NCI-H226 lung, 87.8%; in the test with NCI-H322M lung, 105%; with NCI-H460 lung, 93%; in the test with HOP-92 NSCLC it was 91.4%; with NCI-H522 lung, 77.8%. Besides, the growth is 92.5% in the test on A549/ATCC NSCLC; 100% in the test on 786-0 renal; 103% in the test on DU-145 prostate; 93.6% with MALME-3M melanoma; 94.5% in the test on MDA-MB-231 breast; 89.2% with SF-268 CNS. Moreover, the growth in the test on SF-295 CNS is 87.7%; in the test with SF-539 CNS, 96.6%; in the test with UACC-257 melanoma, 84.2%; with M14 melanoma, 98.4%.
For `CCS(=O)(=O)OCCO[C@H]1Cc2cc3ccc(=O)oc3cc2OC1(C)C`, the growth with NCI-H23 lung is 105%; with NCI-H226 lung, 98.4%; with NCI-H322M lung, 111%; in the test with NCI-H460 lung, 105%; with HOP-92 NSCLC, 103%; in the test with NCI-H522 lung, 89.1%. Moreover, the growth with A549/ATCC NSCLC is 97.3%; in the test with 786-0 renal, 106%; in the test with DU-145 prostate, 103%; in the test on MALME-3M melanoma, 105%; in the test with MDA-MB-231 breast, 115%; with SF-268 CNS, 98.9%. Moreover, the growth is 101% with SF-295 CNS, 100% with SF-539 CNS, 97.8% in the test with UACC-257 melanoma and 104% in the test with M14 melanoma.
Regarding `COC(=O)c1ccc2[nH]c(O)c(C(=Nc3ccc(N(C)C(=O)CN4CCN(C)CC4)cc3)c3ccc(N)cc3)c2c1`, the growth with NCI-H23 lung is 70%; in the test on NCI-H226 lung, 56.5%; with NCI-H322M lung, 77.4%; with NCI-H460 lung, 105%; with NCI-H522 lung, 75.5%; in the test on A549/ATCC NSCLC it was 111%. For the same molecule, the growth is 63.9% in the test on 786-0 renal; 41.4% in the test with COLO 205 colon; 96.8% in the test with DU-145 prostate; 14% in the test with K-562 leukemia; 83.5% in the test on MALME-3M melanoma; 87.6% in the test with MDA-MB-231 breast. Further, the growth in the test on RXF 393 renal is 56.7%; in the test with SF-268 CNS, 62.4%; in the test with SF-295 CNS, 99.1%; with SF-539 CNS, 50.8%; in the test on UACC-257 melanoma it was 125%; with M14 melanoma it was 88%.
